# High-throughput results (PubChem BioAssay)
# Most compounds without a hit are left out; they make up all but 11% or so of the library.
# G9a block: qHTS Assay for Inhibitors of Histone Lysine Methyltransferase G9a | G9a H3K9 monomethylation, AlphaScreen, 2 h | Potency, µM (titrated, usually from 102 µM), for the others: top-dose activity, negative = inhibition, hits mostly inhibitors | actives 8.8% (n = 350,000) | Histone-lysine N-methyltransferase EHMT2 (Homo sapiens), Q96KQ7; further: on the % scale 0 is the no-effect control and ±100 the full control effect; nearly all actives have a fitted effect of over 75% in size
#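 Methyltransferase reactions run at room temperature for 2 h (20 nM enzyme, 500 nM biotin-H3K9 peptide, 20 uM SAM) after a 15 min compound preincubation; product detected by AlphaScreen beads and anti-H3K9me1 antibody.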
# JMJD2A Tudor inh: qHTS Assay for Inhibitors of JMJD2A-Tudor Domain; AlphaScreen JMJD2A-Tudor / H3K4me3 peptide binding; actives 4.4% (n = 390,000); Lysine-specific demethylase 4A (Homo sapiens), O75164; Potency, µM (titrated, usually from 114 µM), for the others: at the top dose activity change, negative = inhibition, most hits filed as inhibitors; further: on the % scale 0 is the no-effect control and ±100 the full control effect; nearly all actives have a fitted effect of over 50% in size
# BAZ2B inh: qHTS Assay for Inhibitors of BAZ2B | Bromodomain adjacent to zinc finger domain protein 2B (Homo sapiens), Q9UIF8 | AlphaScreen BAZ2B-H3K14Ac peptide displacement | Potency, µM (titrated, usually from 114 µM), for inactives: at the highest dose activity change, negative = inhibition, hits mostly inhibitors | actives 4.4% (n = 360,000) | AID 504333, 2011; further: on the % scale 0 is the no-effect control and ±100 the full control effect; nearly all actives have a fitted effect of over 60% in size
#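 Protein-peptide AlphaScreen: BAZ2B 50 nM, b-H3K14Ac 50 nM, 1x PBS pH 7.4 + 0.01% Tween-20. Preincubation 30 min RT; cpd 30 min RT (top 110 uM); beads 20 min RT, light-protected.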
# L3MBTL1 block: qHTS Assay for the Inhibitors of L3MBTL1 | Lethal(3)malignant brain tumor-like protein 1 (Homo sapiens), Q9Y468 | AlphaScreen L3MBTL1–H3K9me1 peptide binding | Potency, µM (titrated, usually from 57.1 µM), inactives show at the highest dose activity, negative = inhibition, usual class: inhibitors | actives 0.66% (n = 230,000) | AID 485360, 2010; further: on the % scale 0 is the no-effect control and ±100 the full control effect; nearly all actives have a fitted effect of over 60% in size
# Target sequence (Q9Y468 whole entry, looked up): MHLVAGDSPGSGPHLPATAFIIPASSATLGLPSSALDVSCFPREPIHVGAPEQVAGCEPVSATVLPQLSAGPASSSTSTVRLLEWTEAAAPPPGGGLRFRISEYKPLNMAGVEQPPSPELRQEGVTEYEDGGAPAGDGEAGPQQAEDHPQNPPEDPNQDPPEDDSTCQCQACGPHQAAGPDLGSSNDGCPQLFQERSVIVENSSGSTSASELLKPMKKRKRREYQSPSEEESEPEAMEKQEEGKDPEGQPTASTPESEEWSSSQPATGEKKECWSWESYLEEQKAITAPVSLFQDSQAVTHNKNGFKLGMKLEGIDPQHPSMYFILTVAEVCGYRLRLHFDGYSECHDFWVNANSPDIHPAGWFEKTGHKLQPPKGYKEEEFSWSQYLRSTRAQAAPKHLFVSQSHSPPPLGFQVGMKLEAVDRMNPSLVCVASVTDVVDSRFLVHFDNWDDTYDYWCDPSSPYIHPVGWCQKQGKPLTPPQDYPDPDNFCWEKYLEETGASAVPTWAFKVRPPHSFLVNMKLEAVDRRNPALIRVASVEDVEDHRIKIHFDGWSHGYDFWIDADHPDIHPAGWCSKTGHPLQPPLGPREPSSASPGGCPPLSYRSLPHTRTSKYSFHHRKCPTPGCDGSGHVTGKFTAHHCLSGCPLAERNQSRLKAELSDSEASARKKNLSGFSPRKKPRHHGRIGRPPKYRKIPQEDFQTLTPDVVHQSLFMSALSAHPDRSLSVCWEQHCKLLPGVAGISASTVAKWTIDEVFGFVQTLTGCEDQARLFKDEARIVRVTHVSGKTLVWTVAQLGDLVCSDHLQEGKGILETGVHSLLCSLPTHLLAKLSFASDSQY
#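 AlphaScreen proximity signal between nickel-chelate acceptor and streptavidin donor beads (final 10 ug/mL) reports binding of 50 nM L3MBTL1 to 75 nM biotin-H3 K9me1 peptide; complex incubated with compounds 30 min at room temperature; cefsulodin titration as control.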
# HP1b chromo inh: HTS for Inhibitors of HP1-beta Chromodomain Interactions with Methylated Histone Tails. Chromobox protein homolog 1 (Homo sapiens), P83916. AlphaScreen HP1-beta / biotin-H3K9me3 peptide binding. Potency, µM (top dose mostly 114 µM), for the others: at the highest dose activity change, negative = inhibition, hits mostly inhibitors. actives 0.56% (n = 390,000); further: nearly all actives have a fitted effect of over 70% in size
#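 AlphaScreen: HP1-beta (50 nM) preformed 30 min with biotin-H3(1-18)K9me3 peptide (50 nM) in PBS pH 7.4, 0.01% Tween-20. Compound added for 30 min at RT, then streptavidin donor/nickel chelate acceptor beads (10 ug/mL) for 30 min.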
# * = called active by the depositor; ? = inconclusive; / = no result given; [ ] = remark or other dose. The call rests on the fitted dose curve; in most records, active means well fitted inhibition curve with a large enough effect; inconclusive means small, poorly fitted or top-dose-only effect; inactive means no such curve, though single readings can be large or run the other way. Potency means the concentration at half of the fitted maximal effect.
SMILES,G9a block,JMJD2A Tudor inh,BAZ2B inh,L3MBTL1 block,HP1b chromo inh
CC12CCC(C(=O)N(CCCN3CCN(Cc4ccccc4)CC3)C1=O)C2(C)C (stereo not given),?,?,50µM*,-4%,5%
CCN(Cc1ccccc1)c1ccc(/C=N/N=C(N)N)cc1,?,35µM*,?,-11%,?
Cc1ccc(F)cc1NC(=O)COC(=O)c1ccc(S(C)(=O)=O)c([N+](=O)[O-])c1,/,-13%,/,/,27%
O=c1c2ccccc2cnn1Cc1n[nH]c(=S)n1-c1cc(Cl)cc(Cl)c1,0.4µM*,25µM*,-34%,0%,21%
COC(=O)c1ccc(NC(=O)CC2C(=O)N(c3cccc(OC)c3)C(=O)N2Cc2cccc(OC)c2)cc1 (stereo not given),-7%[59 µM],-10%,-17%,/,22%
CC(C)CN(C(=O)CN(C)C(=O)c1ccco1)c1c(N)n(CC(C)C)c(=O)[nH]c1=O,50µM*,-1%,15%,2%,19%
COc1ccc(NC(=O)CSc2nc(C)cc(C)c2C(=O)Nc2cccc(C)c2)cc1,6%[59 µM],-20%,10%,/,15%
C/C(=N/NC(=O)c1ccc(Br)o1)c1cccc(NC(=O)c2ccc(C)o2)c1,24%[59 µM],50µM*,-36%,-8%,-10%
Cc1cccc([N+](=O)[O-])c1NC(=O)COC(=O)C1CC2CCCC(C1)C2=O (stereo not given),5%[59 µM],-8%,-2%,4%,12%
COc1ccc(S(=O)(=O)N(CCc2ccccc2)CC(=O)NCc2ccc(C)cc2)cc1,6%[59 µM],-5%,1%,/,34%
CCn1cc2c(n1)-c1c(oc(C(=O)Nc3cccc(C)c3C)c1C)CC2,15%[59 µM],-10%,21%,/,77%
Cc1cc2c(s1)c1cnn(Cc3c(F)cccc3F)c(=O)c1n2C,/,-18%,/,/,/
COc1ccc(/C=C2\SC(=S)N(Cc3cccnc3)C2=O)cc1C,11µM*,?,10µM*,0%,-51%
Cc1ccccc1NC(=S)N(Cc1cccnc1)Cc1ccccc1Cl,-34%,5%,-17%,?,18%
c1ccc(Nc2scc(-c3ccccc3)[n+]2Cc2ccco2)cc1,16µM*,?,/,?,?
Cc1cc(C)cc(C(=O)NCC(c2ccc(N(C)C)cc2)N2CCCC2)c1 (stereo not given),?,?,?,/,-17%
COCCn1c(C)c(C)c2c(NCCc3ccccc3)ncnc21,28µM*,18µM*,28µM*,/,?
CCOc1ccc(Nc2n[nH]c(=S)s2)cc1,-150%,?,-9%,-2%,-18%
COc1cccc(CNC(=O)CSc2ccc(-c3ccccn3)nn2)c1,-5%,?,13µM*,/,21%
CC1OC(OCC2OC(Oc3c(-c4ccc(O)cc4)oc4cc(O)cc(O)c4c3=O)C(O)C(O)C2O)C(O)C(O)C1O (stereo not given),/,?,?,14µM*,-2%
O=C(CCCN1C(=O)/C(=C\c2ccccc2)SC1=S)Nc1cccc(C(=O)O)c1,?,-32%,?,/,6%[57 µM]
COc1ccc(S(=O)(=O)NC2CCN(C#N)CC2)cc1,/,-3%,/,/,/
CCOC(=O)c1noc2ncnc(NCc3ccccc3OC)c12,3%[59 µM],-7%,0%,/,33%
COc1ccc(N=c2ssnc2Cl)cc1,1.3µM*,-17%[11.4 µM],45µM*,-1%,?
[O-]C(=C(C(=S)Nc1cccc2ccccc12)[n+]1cccc(CO)c1)c1ccc(Cl)s1,/,-49%,/,/,-38%
SMILES,G9a block,JMJD2A Tudor inh,BAZ2B inh,L3MBTL1 block,HP1b chromo inh
CCC(C(=O)Nc1cccc(-c2cn3cccnc3n2)c1)c1ccccc1 (stereo not given),0%[59 µM],-20%,-18%,/,28%[57 µM]
COc1cc(C=C(c2nc3ccccc3s2)c2nc3ccccc3s2)cc(OC)c1O,6.3µM*,56µM*,22µM*,-27%,?
COC(=O)Cc1cc(=O)[nH]c(Nc2nc3ccccc3o2)n1,57%[12.7 µM],-9%,9%,10%,28%
Cc1ccccc1NC(=O)C1CCC(CNS(=O)(=O)c2ccc3c(c2)C(C)(C)C(=O)N3C)CC1 (stereo not given),-1%[59 µM],6%,-4%,/,39%
Cc1nn(CCCC(=O)NCCc2ccc(Cl)cc2)c(=O)c2c1sc1ccccc12,6.3µM*,7.9µM*,25µM*,/,32µM*
CSC1=C(C#N)C(c2ccc(Cl)cc2)C2=C(CC(C)(C)CC2=O)N1 (stereo not given),?,1%,11%,4%,65%
COc1ccc(C(=O)Nc2ccnn2C2CCN(Cc3ccccn3)CC2)cc1,50µM*,-10%,-25%[57.1 µM],/,20%
CCCOP(=O)(c1ccc(N(C)C)cc1)C(O)c1ccc(Br)cc1 (stereo not given),-2%,-14%,-27%,/,9%
Cc1cc(C)c2nc3s/c(=C/c4ccccc4)c(=O)n3c2c1,1.3µM*,/,3%,/,/
O=C(N/N=C/c1ccccn1)c1cccc([N+](=O)[O-])c1,?,-18%[11.4 µM],45µM*,-25%,26%
COC(=O)C1=C(C)N(Cc2ccccc2)C(=NCCc2c[nH]c3ccccc23)N[C@H]1c1cccc(C(F)(F)F)c1,12%[12.7 µM],56µM*,?,-6%,-24%
CC1(C(=O)Nc2cccc(-n3cnnn3)c2)Cc2ccccc2C(=O)O1 (stereo not given),/,-8%,/,30%,31%
Cn1nnc(NC(=S)NC(=O)c2ccco2)n1,7.9µM*,?,?,51%,?
Nc1nnc(N)c2ccccc12,-4%,-19%,-2%,-1%,6%
CCOc1ccc(C2=Nc3ccc(Br)cc3C(c3ccc(N4CCOCC4)cc3)=NN2)cc1,45µM*,-19%,-3%,-14%,4%
O=C1S/C(=C\c2ccc(O)c([N+](=O)[O-])c2)C(=O)N1c1ccccc1Cl,/,50µM*,35µM*,-22%,?
CC(C)CCOP(=O)(c1ccc(N(C)C)cc1)C(Nc1ccccc1)c1ccc(N(C)C)cc1 (stereo not given),14µM*,45µM*,?,-2%,-19%
CCCN(Cc1nnc(-c2ccccc2Cl)o1)C(=O)c1cc([N+](=O)[O-])cc([N+](=O)[O-])c1,50µM*,-27%,/,/,0%
COc1ccc(CCNc2nc(-c3ccncc3)cs2)cc1OC,/,-7%[11.4 µM],-13%,/,11%
